# Pf growth 96h: inhibits malaria parasite growth, 96 h; Potency, µM (doses to about 28.7 µM), inactives show top-dose activity change, negative = inhibition, most hits filed as inhibitors; 6.9% of 320,000 active; AID 504834; P. falciparum luciferase reporter growth, 96 h
#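 Delayed-death screen, second-generation endpoint: infected erythrocytes, 2% hematocrit, 0.05% parasitemia final; 96 hours at 37 C, 5% CO2; luciferase detection reagent; luminescence decrease equals reduced growth.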
# HCV inh: blocks hepatitis C virus | Huh7.5.1 HCVcc-Cre infection, luciferase reporter, 44 h | Potency, µM (highest dose often 41.8 µM), without a hit: top-dose activity change, negative = inhibition, actives largely listed as inhibitors | 3.4% of 340,000 active | AID 651820
#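 Cells (1,000/well) were plated 4 h before compound, then infected with HCVcc-Cre virus (~0.5 moi). After 44 h further culture, infection was read as luciferase luminescence following a 15 min substrate incubation at room temperature.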
# AMA1-RON2 inh: inhibitors of Plasmodium falciparum AMA1-RON2 interaction; AlphaScreen AMA1-biotinylated RON2 peptide binding; Potency, µM (highest dose often 58.2 µM), for inactives: at the highest dose activity change, negative = inhibition, actives largely listed as inhibitors; 0.2% of 360,000 active; AID 720542;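 note: 0% = vehicle wells and -100% = peptide control; nearly all actives have a fitted effect of over 45% in size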
#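 AMA1 (3D7) with his tag at 25 nM final met compounds first, then biotinylated RON2 peptide at 25 nM; detection used donor plus acceptor beads, 10 µg/mL apiece, read by AlphaScreen after 30 min at room temperature.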
# Pf growth 48h: inhibits P. falciparum growth in the first generation, 48 h; Potency, µM (titrated, usually from 28.7 µM), without a hit: at the highest dose activity change, negative = inhibition, usual class: inhibitors; AID 504832; 5.9% of 310,000 active; P. falciparum luciferase growth in erythrocytes, 48 h
#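 Growth was read as firefly luciferase luminescence after a 48 h, 37 C, 5% CO2 exposure of compounds to reporter-bearing P. falciparum cultures (0.1% parasitemia, 2% hematocrit final) in Albumax-supplemented RPMI 1640.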
# AmpC no deterg: inhibitors of E. coli AmpC beta-lactamase without detergent; P00811; AID 485341; 0.52% of 330,000 active; AmpC nitrocefin hydrolysis, absorbance 480 nm, 0.0001% Triton; Potency, µM (highest dose often 57.1 µM), for inactives: at the highest dose activity change, negative = inhibition, hits mostly inhibitors;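 note: plate controls were no compound for no effect and no enzyme for full effect; nearly all actives have a fitted effect of over 20% in size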
# Target sequence (P00811 whole entry, looked up): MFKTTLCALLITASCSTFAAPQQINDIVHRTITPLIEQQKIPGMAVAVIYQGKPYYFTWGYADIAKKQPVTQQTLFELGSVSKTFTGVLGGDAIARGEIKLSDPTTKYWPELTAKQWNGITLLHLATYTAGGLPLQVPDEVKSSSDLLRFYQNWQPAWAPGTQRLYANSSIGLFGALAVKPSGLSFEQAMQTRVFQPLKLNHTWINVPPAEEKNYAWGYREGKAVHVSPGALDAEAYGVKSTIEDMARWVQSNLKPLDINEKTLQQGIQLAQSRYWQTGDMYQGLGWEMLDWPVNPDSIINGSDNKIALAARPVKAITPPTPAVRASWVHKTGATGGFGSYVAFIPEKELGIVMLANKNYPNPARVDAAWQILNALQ
#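 20 mM phosphate pH 7.0 + 0.01% (detergent screen) or 0.0001% Triton X-100; 5.3 nM AmpC reagent; cpd preinc 15 min RT; nitrocefin (800 uM stock) to start; A480 q20 s × 4 min; Activity was normalised to no-enzyme and no-compound control wells.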
# AmpC inh detg: inhibitors of E. coli AmpC beta-lactamase with detergent. 0.041% of 370,000 active. AmpC hydrolysis of nitrocefin, absorbance 480 nm, 0.01% Triton. Potency, µM (series often up to 114 µM), inactives show at the top dose activity change, negative = inhibition, hits mostly inhibitors. AID 485294. P00811;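 note: 0% = no-compound wells and -100% = no-enzyme wells; nearly all actives have a fitted effect of over 25% in size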
#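 20 mM phosphate pH 7.0 + 0.01% (detergent screen) or 0.0001% Triton X-100; 5.3 nM AmpC reagent; cpd preinc 15 min RT; nitrocefin (800 uM stock) to start; A480 q20 s × 4 min; Activity was normalised to no-enzyme and no-compound control wells.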
# An asterisk follows results filed as active; ? = inconclusive; nt = not tested or not shown; [ ] = another dose, or the depositor's remark. A selection: hits, their analogues and other compounds. The true share with any hit is near 11%. Calls come from the whole dose curve; as a rule, active = well fitted curve in the direction sought with a large enough effect; inconclusive = small, poorly fitted or top-dose-only effect, or another doubt; inactive = no such curve, though single readings can be large; an effect the other way counts as inactive or inconclusive. Unless noted, % is set by controls: 0 for no effect and ±100 for the full control effect; potency is the fitted concentration of half-maximal effect.
SMILES,Pf growth 96h,HCV inh,AMA1-RON2 inh,Pf growth 48h,AmpC no deterg,AmpC inh detg
Cc1noc(C)c1S(=O)(=O)N(CC(=O)Nc1ccc(F)cc1F)c1ccc(C(C)C)cc1,nt,nt,nt,nt,nt,3%
COc1ccc(/C=C\C(=O)c2c(O)ccc3c(C)cc(=O)oc23)cc1,nt,-11%,-8%,?,44%,4%
CCc1c(C)nc2nc(-c3ccccc3)nn2c1NCc1ccc(C)cc1,nt,nt,nt,nt,nt,12%
CC(=O)c1ccc(NC(=O)Nc2sc3nc4n(c(=O)c3c2C)CCC(C)CC4)cc1 (configuration not stated),nt,nt,nt,nt,nt,-13%
CCCCN(Cc1ccccc1)S(=O)(=O)c1cc(Br)cc2c1N(C(C)=O)C(C)C2 (configuration not stated),nt,5µM*,-3%,12µM*,48%,-6%
NNC(=S)NC1CCCCCCCCCCC1,10µM*,-18%,76%,?,-39%,-2%
Cc1ccc(C(=O)N2CCc3cc(CNC(=O)CSc4ccccc4)ccc32)cc1,nt,nt,nt,nt,nt,-5%
COc1cc(/C=N/NC(=O)c2ccccc2Cl)ccc1Oc1ccc([N+](=O)[O-])cn1,?,11µM*,7%,-18%,-35%,3%
C=CCNc1nc(N2CCCC2)nc2ccccc12,nt,16µM*,-3%,5.2µM*,-18%,-14%
Cc1cc(Nc2ccccc2)nc(N2CCOCC2)n1,nt,10µM*,12%,41%,-34%,1%
Cc1ccc2onc(CC(=O)N3CCN(c4ccc(F)cc4)CC3)c2c1,nt,nt,nt,nt,nt,-1%
COc1cc(NC(=O)Cn2c(=O)n(C(C)C)c(=O)c3oc4ccccc4c32)cc(OC)c1,nt,nt,nt,nt,nt,-12%
CCOC(=O)C1CCCN(c2c(Nc3cc(C)cc(C)c3)c(=O)c2=O)C1 (configuration not stated),9.3µM*,-2%,0%,nt,-11%,?
Cc1ccc(OCC(=O)Nc2nnc(S(=O)(=O)N3CCc4ccccc43)s2)cc1,nt,nt,nt,nt,nt,6%
Cc1ccc(-c2nnn(CC(=O)N(c3ccccc3)C(C(=O)NCC3CCCO3)c3cccs3)n2)o1 (configuration not stated),10µM*,7%,2%,59%,-22%,-1%
COc1cc(OC)c2ccc(=O)oc2c1C(CCN1CCN(c2ccccc2)CC1)c1ccc(N(C)C)cc1 (configuration not stated),10µM*,-5%,25µM*,12µM*,75%,-3%
O=C(Cc1ccc(F)cc1)Nc1nccs1,?,12%,0%,?,-17%,2%
CC(C)COc1ccc(/C(O)=C2/C(=O)C(=O)N(CCN(C)C)C2c2ccncc2)cc1 (configuration not stated),24%,9%,-4%,41%,9%,-2%
O=c1c2oc3ccccc3c2[nH]c(=S)n1-c1ccc(F)cc1,8.3µM*,20%,102%,5%,-34%,-10%
CCN(CC(=O)Nc1cc(Cl)ccc1C)C(=O)c1ccc(=O)n(Cc2ccccc2)n1,9.3µM*,-1%,-6%,?,117%,?
Cc1ccc(-n2nc(C)c(NC(=O)CCl)c2C)cc1,-102%,?,-5%,3.7µM*,-4%,5%
Cc1cccc(N2CCN(C(=O)Cn3sc4nc(C)cc(C)c4c3=O)CC2C)c1 (configuration not stated),?,-3%,-4%,nt,-16%,50µM*
COC(=O)C/C=N/N=C1/NC(=O)/C(=C/C(=O)O)S1,9.3µM*,7%,26%,?,-23%,6%
O=C(COc1ncnc2ccccc12)Nc1ccc(Cl)c([N+](=O)[O-])c1,18%,0%,12%,24%,-42%,-8%
C#C[C@]1(O)CC[C@H]2[C@H]3[C@H](CC[C@@]21C)C1=C(CC(=O)CC1)C[C@@H]3C,-26%,nt,nt,-5%,nt,nt
SMILES,Pf growth 96h,HCV inh,AMA1-RON2 inh,Pf growth 48h,AmpC no deterg,AmpC inh detg
CCOC(=O)c1ccc2c(c1)N(CC(=O)Nc1ccc(C)cc1C)C(=O)c1ccccc1S2,nt,nt,nt,nt,nt,10%
CCCCN1CC(c2nc3ccccc3n2CCCCOc2ccccc2C)CC1=O (configuration not stated),nt,nt,nt,nt,nt,18%
Cc1cc(OCC(=O)N2CCC(C(=O)O)(c3ccccc3)CC2)c2c(C)cc(=O)oc2c1,0%,37%,0%,12%,-17%,-15%
COc1ccc(NC(=O)CSc2ccc3ccccc3c2)cc1S(=O)(=O)N1CCCCC1,-5%,5µM*,2%,3%,-18%,-9%
COc1ccc(CNC(=O)Cc2csc3nc(-c4ccc(F)cc4)cn23)cc1,nt,nt,nt,nt,nt,10%
CC1(C)C(=O)CC[C@@]2(C)[C@H]1CC[C@@]1(C)CC3=C(CC[C@@H]12)[C@@]1(C)CCC(=O)C(C)(C)[C@@H]1CC3,?,15%,nt,12µM*,-6%,-9%
O=C(CCS(=O)(=O)c1cccc2nsnc12)NCc1ccccc1Cl,9.3µM*,6%,9%,7%,-19%,-1%
Cc1nc(-c2cccnc2)sc1C(=O)Nc1cccc(C(F)(F)F)c1,12µM*,-1%,7%,?,-3%,-7%
COc1cccc(Nc2nc(-c3sc(N)nc3C)cs2)c1,nt,?,71%,?,-22%,0%
CCc1ccc(CN(C)C(=O)CCc2nc3ccccc3n(-c3ccc(OC)cc3)c2=O)cc1,13µM*,?,-23%,?,148%,5%
CCOC(=O)c1c(C)n(C)c2cc(Br)c(C)cc12,16%,8.9µM*,-7%,nt,21%,-12%
O=C(NCCC1=CCCCC1)c1ccc(F)c(S(=O)(=O)N2CCOCC2)c1,9.3µM*,-18%,0%,?,-1%,-7%
C=C(C)c1cccc(C(C)(C)NC(=O)Nc2ccc(C(N)=O)cc2)c1,35%,-18%,-4%,-12%,-59%,1%

# Screening results: PubChem, National Center for Advancing Translational Sciences (NCATS)
